The text below walks through data of ChEMBL document CHEMBL2218924, “A broad activity screen in support of a chemogenomic map for kinase signalling research and drug discovery” (Biochem J, 2013).

SMILES strings stand for the structures.

Assay [1] has as its target T1, Ephrin type-A receptor 3 (Homo sapiens) (UniProt P29320).
T1 sequence (whole entry): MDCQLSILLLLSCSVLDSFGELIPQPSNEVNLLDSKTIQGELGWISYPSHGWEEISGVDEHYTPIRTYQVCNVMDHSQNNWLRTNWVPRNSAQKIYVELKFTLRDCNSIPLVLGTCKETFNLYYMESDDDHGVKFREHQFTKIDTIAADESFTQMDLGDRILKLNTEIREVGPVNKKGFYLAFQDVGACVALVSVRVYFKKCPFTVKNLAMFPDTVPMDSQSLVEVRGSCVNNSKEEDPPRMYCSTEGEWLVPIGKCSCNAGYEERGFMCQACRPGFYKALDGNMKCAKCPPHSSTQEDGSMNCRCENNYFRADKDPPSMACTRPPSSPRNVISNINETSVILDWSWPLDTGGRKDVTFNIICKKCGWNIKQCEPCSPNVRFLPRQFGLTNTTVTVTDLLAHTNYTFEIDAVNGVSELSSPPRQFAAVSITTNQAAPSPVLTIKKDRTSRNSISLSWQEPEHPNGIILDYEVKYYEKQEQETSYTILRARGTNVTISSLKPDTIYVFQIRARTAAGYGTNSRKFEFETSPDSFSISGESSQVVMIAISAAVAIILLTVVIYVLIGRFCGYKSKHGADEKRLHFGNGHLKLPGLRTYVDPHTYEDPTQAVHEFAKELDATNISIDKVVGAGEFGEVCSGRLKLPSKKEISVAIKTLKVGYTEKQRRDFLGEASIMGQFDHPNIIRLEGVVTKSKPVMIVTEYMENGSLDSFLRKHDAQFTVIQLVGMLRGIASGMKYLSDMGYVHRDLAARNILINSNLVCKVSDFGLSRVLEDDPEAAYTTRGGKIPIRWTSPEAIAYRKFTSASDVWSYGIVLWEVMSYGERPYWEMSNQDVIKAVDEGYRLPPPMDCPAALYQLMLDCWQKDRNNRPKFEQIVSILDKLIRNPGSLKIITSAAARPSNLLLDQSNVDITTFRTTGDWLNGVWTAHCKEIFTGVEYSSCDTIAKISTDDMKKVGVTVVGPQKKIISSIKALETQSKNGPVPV
The settings on record: at 10 µM.

Assay [2] deals with Ephrin type-A receptor 4 (Homo sapiens) (UniProt P54764). The settings on record: at 1 µM.
The target in assay [3] is Ephrin type-A receptor 5 (Homo sapiens) (UniProt P54756). The settings on record: at 1 µM.
The target is the same in assay [4]. The following applies: at 10 µM.
Assay [5] has as its target Ephrin type-A receptor 7 (Homo sapiens) (UniProt Q15375). The following applies: at 1 µM.
The target is the same in assay [6]. The following applies: at 10 µM.
For assay [7], the target named is T2, Ephrin type-A receptor 8 (Homo sapiens) (UniProt P29322).
T2 sequence (whole entry): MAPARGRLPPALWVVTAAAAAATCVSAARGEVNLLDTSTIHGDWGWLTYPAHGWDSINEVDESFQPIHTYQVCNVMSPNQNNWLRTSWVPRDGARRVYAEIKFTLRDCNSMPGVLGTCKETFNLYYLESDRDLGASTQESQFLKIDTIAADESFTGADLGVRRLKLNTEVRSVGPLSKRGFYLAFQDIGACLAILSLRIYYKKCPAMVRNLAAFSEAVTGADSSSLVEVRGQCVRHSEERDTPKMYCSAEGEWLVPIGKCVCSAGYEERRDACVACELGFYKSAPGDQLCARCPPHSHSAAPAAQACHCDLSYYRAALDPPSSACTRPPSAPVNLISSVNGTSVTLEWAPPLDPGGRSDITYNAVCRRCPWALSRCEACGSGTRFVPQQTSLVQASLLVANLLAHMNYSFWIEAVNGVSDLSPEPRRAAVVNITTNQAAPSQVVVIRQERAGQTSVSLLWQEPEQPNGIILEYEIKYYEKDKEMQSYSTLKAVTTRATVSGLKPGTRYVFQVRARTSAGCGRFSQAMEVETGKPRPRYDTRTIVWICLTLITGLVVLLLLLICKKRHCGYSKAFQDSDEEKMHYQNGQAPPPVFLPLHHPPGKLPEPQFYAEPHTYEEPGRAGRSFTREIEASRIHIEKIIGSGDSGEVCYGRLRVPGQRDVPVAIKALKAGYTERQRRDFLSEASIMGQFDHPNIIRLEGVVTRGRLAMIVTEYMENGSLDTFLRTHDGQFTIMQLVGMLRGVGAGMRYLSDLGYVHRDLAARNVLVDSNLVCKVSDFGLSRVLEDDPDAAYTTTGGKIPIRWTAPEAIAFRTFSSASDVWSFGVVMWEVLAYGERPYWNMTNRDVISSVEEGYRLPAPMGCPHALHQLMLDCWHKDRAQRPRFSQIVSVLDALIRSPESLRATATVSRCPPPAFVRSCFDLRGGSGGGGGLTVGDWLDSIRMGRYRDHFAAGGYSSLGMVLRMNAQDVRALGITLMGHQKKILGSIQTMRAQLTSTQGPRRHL
The following applies: at 1 µM.

The target of assay [8] is T2, Ephrin type-A receptor 8 (Homo sapiens). The settings on record: at 10 µM.
Assay [9] concerns the target T3, Ephrin type-B receptor 1 (Homo sapiens) (UniProt P54762).
T3 sequence (whole entry): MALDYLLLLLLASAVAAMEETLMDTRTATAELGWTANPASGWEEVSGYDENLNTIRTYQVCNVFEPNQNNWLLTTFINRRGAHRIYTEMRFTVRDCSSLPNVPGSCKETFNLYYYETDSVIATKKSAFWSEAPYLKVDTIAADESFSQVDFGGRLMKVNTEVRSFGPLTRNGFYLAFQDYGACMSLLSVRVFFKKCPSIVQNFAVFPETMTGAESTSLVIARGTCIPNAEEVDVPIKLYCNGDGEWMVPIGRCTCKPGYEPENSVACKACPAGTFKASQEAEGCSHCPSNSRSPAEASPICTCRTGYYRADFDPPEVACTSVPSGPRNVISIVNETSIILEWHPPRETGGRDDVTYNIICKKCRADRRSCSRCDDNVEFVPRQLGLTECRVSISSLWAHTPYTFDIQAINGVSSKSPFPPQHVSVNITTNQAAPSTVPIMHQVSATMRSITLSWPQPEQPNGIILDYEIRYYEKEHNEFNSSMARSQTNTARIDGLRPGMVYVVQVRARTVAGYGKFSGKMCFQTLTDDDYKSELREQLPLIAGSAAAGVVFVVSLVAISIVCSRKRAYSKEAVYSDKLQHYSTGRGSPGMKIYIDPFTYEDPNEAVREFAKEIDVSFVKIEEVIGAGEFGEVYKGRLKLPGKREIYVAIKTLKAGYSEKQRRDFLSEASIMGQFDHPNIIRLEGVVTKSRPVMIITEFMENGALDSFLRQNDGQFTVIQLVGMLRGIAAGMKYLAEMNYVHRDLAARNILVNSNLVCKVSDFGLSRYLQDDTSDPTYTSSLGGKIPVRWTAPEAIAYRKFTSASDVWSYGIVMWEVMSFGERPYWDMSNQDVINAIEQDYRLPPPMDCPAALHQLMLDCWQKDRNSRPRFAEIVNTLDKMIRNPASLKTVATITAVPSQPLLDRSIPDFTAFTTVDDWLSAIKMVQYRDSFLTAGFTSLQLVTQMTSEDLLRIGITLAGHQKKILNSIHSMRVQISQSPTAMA
The following applies: at 1 µM.

Sequence of Ephrin type-A receptor 5 (Homo sapiens) (P54756 whole entry): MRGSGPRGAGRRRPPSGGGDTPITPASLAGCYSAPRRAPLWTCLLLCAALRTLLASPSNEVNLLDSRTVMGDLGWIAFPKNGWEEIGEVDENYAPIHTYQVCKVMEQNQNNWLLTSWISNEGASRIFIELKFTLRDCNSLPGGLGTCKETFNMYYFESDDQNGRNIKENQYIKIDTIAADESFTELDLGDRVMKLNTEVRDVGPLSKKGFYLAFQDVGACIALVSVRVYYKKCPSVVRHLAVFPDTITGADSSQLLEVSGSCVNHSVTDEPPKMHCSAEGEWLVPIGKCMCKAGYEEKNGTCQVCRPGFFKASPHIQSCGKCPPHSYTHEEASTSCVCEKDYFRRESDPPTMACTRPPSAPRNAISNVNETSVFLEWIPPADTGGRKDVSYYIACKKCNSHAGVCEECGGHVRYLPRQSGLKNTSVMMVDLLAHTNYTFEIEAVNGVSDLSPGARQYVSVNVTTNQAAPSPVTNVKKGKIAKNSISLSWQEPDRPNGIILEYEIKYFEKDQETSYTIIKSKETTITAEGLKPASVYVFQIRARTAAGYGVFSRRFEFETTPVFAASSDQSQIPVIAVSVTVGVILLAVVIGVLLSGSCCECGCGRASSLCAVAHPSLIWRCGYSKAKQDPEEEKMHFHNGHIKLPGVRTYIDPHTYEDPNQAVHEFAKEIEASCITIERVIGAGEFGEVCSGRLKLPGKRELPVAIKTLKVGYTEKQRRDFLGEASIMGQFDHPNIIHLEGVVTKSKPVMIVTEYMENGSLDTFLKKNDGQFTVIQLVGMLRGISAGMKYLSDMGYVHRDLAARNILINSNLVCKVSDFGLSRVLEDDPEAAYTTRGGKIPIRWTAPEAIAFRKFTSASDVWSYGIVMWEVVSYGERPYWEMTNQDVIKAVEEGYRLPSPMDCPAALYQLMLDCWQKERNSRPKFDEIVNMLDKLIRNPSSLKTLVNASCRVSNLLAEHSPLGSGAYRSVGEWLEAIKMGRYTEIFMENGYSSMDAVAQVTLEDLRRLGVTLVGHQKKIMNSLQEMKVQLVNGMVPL
Sequence of Ephrin type-A receptor 7 (Homo sapiens) (Q15375 28-998 limits assumed): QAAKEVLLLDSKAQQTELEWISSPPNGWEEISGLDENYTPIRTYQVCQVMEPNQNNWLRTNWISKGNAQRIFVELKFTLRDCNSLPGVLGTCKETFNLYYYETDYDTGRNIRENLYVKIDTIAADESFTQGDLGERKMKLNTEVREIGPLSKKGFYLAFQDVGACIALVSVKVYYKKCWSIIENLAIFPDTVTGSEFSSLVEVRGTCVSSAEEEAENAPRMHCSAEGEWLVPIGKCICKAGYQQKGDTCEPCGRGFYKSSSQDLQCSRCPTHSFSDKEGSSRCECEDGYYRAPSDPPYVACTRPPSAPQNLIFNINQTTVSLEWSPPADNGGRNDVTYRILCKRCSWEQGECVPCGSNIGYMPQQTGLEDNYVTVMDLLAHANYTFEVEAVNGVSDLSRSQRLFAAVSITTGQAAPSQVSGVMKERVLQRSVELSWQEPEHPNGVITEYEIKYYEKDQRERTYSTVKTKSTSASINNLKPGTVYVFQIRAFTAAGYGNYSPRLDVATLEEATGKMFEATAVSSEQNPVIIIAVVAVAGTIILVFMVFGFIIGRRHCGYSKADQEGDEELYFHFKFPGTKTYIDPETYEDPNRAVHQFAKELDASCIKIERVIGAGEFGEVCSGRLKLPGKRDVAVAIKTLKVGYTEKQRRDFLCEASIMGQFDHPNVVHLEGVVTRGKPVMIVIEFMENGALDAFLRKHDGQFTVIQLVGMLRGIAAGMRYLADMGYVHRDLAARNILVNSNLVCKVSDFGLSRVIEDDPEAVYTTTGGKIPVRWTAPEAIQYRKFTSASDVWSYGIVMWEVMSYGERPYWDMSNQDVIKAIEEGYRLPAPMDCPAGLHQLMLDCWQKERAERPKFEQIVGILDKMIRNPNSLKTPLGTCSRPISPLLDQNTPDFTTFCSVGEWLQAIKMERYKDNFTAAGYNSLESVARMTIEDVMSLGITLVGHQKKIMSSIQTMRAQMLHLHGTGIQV
Sequence of Ephrin type-A receptor 4 (Homo sapiens) (P54764 whole entry): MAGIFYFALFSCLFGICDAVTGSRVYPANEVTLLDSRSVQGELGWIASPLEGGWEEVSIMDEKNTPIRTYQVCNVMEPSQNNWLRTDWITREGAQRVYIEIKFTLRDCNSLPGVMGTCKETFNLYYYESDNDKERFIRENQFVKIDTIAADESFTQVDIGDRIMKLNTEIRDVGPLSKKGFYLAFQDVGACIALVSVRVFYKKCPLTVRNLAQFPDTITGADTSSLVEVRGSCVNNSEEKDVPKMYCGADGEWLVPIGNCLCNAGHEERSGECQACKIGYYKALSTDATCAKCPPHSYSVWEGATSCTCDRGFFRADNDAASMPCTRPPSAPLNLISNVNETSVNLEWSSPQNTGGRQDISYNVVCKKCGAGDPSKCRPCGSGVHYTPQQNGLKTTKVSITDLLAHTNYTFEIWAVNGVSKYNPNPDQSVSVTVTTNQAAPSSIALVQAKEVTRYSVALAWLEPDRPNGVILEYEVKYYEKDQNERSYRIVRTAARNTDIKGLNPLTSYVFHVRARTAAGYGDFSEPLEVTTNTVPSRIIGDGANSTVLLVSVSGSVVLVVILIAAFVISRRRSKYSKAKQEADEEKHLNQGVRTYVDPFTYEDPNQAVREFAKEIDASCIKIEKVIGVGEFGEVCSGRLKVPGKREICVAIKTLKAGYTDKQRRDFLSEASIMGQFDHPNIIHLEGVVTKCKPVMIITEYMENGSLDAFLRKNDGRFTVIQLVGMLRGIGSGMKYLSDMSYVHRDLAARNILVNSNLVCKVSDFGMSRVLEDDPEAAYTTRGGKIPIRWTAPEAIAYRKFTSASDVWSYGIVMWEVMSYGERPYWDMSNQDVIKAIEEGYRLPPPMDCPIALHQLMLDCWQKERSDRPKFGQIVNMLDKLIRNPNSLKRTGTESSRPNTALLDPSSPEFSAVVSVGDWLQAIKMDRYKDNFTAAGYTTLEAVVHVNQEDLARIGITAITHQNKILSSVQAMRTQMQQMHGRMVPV

In general, residual activity refers to the signal under treatment as a percentage of the control signal. For `CC(C)(C)c1cc(C=C(C#N)C#N)cc(Br)c1O`, the residual activity in [1] is 106%; in assay [2] it was 113%; in assay [3], 107%; in assay [4] it was 97%; in assay [5], 109%; in assay [6], 102%. The residual activity turned out to be 117% in [7], 99% in assay [8] and 106% in [9].
